# PubChem BioAssay
# Records with an inconclusive call do not appear. Active and inactive are the calls of the source.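 The calls were made as follows, unless noted: active = compounds that lower survival of HCT116 colon cancer cells in the luminescence readout, no numeric limit stated; inactive = the rest.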
# Tests used:
# [1] = stimulators of insulin release from INS-1E, primary screen, cell-based, 5 mM glucose, NPC library (AID 1117329;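 active = compound raises insulin release from rat beta cells at 5 mM glucose, no numeric limit stated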); details: rat INS-1E insulin secretion, at 10 µM, stronger effect = higher value
# [2] = growth inhibition of GSK3B-pretreated HCT116 cells – cell-based, CellTiter-Glo, 0.2 to 20 µM (AID 1117336;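 active = compounds lowering colon cancer cell viability after pretreatment blocking the GSK3B kinase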); details: HCT116 viability after GSK3B inhibitor, at 20 µM, stronger effect = higher value
# [3] = inhibition of endothelial tube formation, primary screen, imaging, VEGF stimulated, CD31 staining, tube area, NPC library (AID 1117340;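 active = compound that reduces growth-factor-driven endothelial tube area in a mixed cell culture, no cutoff stated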); details: VEGF-stimulated ADSC/ECFC co-culture, at 10 µM, stronger effect = higher value
# [4] = glucagon-like peptide 1 release enhancers, primary assay, NCI-H716 cell line, NPC library (AID 1117341;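 active = compound raises GLP1 secretion from the human gut endocrine cells, with no numeric limit stated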); details: NCI-H716 cells, at 10 µM, stronger effect = higher value
# [5] = HCT116 colon cancer cell growth inhibition, primary screen, CellTiter-Glo luminescence, NPC library (AID 1117342); details: at 20 µM (top of the series)
# [6] = CellTiter-Glo luminescent readout of SW480 viability loss, NPC library primary (AID 1117343;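 active = compounds that lower viability of the colon cancer cells in the luminescence readout, with no numeric limit stated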); details: CellTiter-Glo luminescence; at 20 µM (top of the series)
# [7] = decreased DLD-1 cellular survival, CellTiter-Glo luminescent readout, NPC compound collection, primary HTS (AID 1117346;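 active = compounds that lower survival of DLD-1 colon cancer cells in the luminescence readout, no cutoff given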); details: DLD-1 viability, CellTiter-Glo luminescence; at 20 µM (top of the series)
# [8] = biological target: 6-phosphogluconate dehydrogenase, decarboxylating (Homo sapiens) (UniProt P52209); test: 6PGD enzyme inhibitors, primary screen, biochemical, human, recombinant enzyme, NADPH absorbance (AID 1159550;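 active = at least 20% inhibition of 6-phosphogluconate dehydrogenase activity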); details: recombinant 6PGD, NADPH absorbance 341 nm; at 10 µM; stronger effect = higher value
# [9] = differential killing of epithelial or mesenchymal cells, primary screen, imaging, PC-3E GFP, TEM4-18 mCherry, co-culture (AID 1345086;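 active = compounds killing one labelled cell type while sparing the other, by normalised counts and ratio limits, not self-fluorescent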;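 as to all read-outs here: cells exposed to compound for 72 h before imaging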;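 as to red/green cell ratio (normalised): normalised mesenchymal count divided by normalised epithelial count so high means epithelial killing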); details: imaging cell counts, at 1 µM; for red/green cell ratio (normalised): actives lie on both sides, counts scaled to control wells, 1 = unselective
# [10] = modulation of C. elegans fzo-1 (AID 1259413; call rule not given here;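 also: fzo-1 mutant C. elegans worms in liquid wells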); details: C. elegans fzo-1 modulator screen, mean read-out; stronger effect = higher value
# [11] = growth inhibition of DIPG glioma cells, dose response, cell-based, SU-DIPG-XVII, MIPE5.0, CellTiter-Glo, qHTS (AID 1347060; cut-off not given, nearly all actives have AC50 up to about 26 µM;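 also: cells exposed to compound for 48 hours before viability readout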); details: SU-DIPG-XVII viability, CellTiter-Glo ATP luminescence
# [12] = growth inhibition of DIPG glioma cells, dose response, cell-based, SU-DIPG-XIII, MIPE4.0, CellTiter-Glo, qHTS (AID 1347061; cut-off not given, nearly all actives have AC50 up to about 37 µM;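 also: cells exposed to compound for 48 hours before readout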); details: SU-DIPG-XIII viability, CellTiter-Glo ATP luminescence
# [13] = growth inhibition of DIPG glioma cells, dose response, cell-based, JHH-DIPG-1, MIPE4.0, CellTiter-Glo, qHTS (AID 1347062; cut-off not given, nearly all actives have AC50 up to about 27 µM;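 as to AC50: cells exposed to compound for two days before readout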); details: JHH-DIPG-1 viability, CellTiter-Glo ATP luminescence
# [14] = growth inhibition of DIPG glioma cells, dose response, cell-based, SU-DIPG-IV, MIPE4.0, CellTiter-Glo, qHTS (AID 1347063; cut-off not given, nearly all actives have AC50 up to about 30 µM;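 also: compound exposure lasted 48 hours before the viability readout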); details: SU-DIPG-IV viability, CellTiter-Glo ATP luminescence
# [15] = growth inhibition of DIPG glioma cells, dose response, cell-based, SU-DIPG-XIII, MIPE5.0, CellTiter-Glo, qHTS (AID 1347064; cut-off not given, nearly all actives have AC50 up to about 23 µM;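 also: cells exposed to compound for 48 hours before the viability read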); details: SU-DIPG-XIII viability, CellTiter-Glo ATP luminescence
# [16] = measured here: epithelial PC-3E GFP cell survival
# [17] = measured here: mesenchymal TEM4-18 mCherry cell survival
# 6-phosphogluconate dehydrogenase, decarboxylating (Homo sapiens), sequence (P52209 whole entry, looked up): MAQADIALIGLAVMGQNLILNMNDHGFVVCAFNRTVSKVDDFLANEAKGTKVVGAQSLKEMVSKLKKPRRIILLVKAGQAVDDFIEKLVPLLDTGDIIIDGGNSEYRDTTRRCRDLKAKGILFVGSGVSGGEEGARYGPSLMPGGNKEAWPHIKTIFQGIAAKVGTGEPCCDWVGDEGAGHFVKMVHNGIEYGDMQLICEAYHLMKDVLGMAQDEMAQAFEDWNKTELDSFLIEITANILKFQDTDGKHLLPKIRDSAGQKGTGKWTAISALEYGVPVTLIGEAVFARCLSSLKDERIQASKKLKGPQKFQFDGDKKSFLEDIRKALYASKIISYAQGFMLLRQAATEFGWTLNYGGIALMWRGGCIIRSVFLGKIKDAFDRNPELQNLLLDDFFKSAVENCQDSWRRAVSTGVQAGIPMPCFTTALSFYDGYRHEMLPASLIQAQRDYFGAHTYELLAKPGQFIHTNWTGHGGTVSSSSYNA
Compound,insulin secretion stimulation [1],viability decrease [2],tube area decrease [3],GLP1 secretion stimulation [4],inhibition of viability [5],viability decrease (inhibition) [6],viability decrease (inhibition) [7],inhibition [8],red/green cell ratio (normalised) [9],"normalised cell number [9, 16]","normalised cell number [9, 17]",mean signal [10],AC50 [11],outcome [12],outcome [13],outcome [14],AC50 [15],AC50 [12],AC50 [13],AC50 [14]
C[C@@H]1CC[C@@]2(OC1)O[C@H]1C[C@H]3[C@@H]4CC[C@H]5C[C@@H](O)CC[C@]5(C)[C@H]4CC(=O)[C@]3(C)[C@H]1[C@@H]2C,3.2% (inactive),13.4% (inactive),-13.1% (inactive),-3.1% (inactive),4.27% (inactive),7.5% (inactive),3.7% (inactive),14.9% (inactive),,,,,,,,,,,,
CC(=O)OCC(=O)[C@@]1(O)[C@H](C)C[C@H]2[C@@H]3CCC4=CC(=O)C=C[C@]4(C)[C@@]3(F)[C@@H](O)C[C@@]21C,0.55% (inactive),10.3% (inactive),-13.1% (inactive),4% (inactive),7.2% (inactive),32.2% (inactive),-4.9% (inactive),-7.66% (inactive),,,,,,,,,,,,
C[C@]12C[C@H](O)[C@H]3[C@@H](CCC4=CC(=O)CC[C@@]43C)[C@@H]1CC[C@@H]2C(=O)CO,1.6% (inactive),-24.9% (inactive),9.5% (inactive),0.3% (inactive),-2.93% (inactive),37.4% (inactive),8.6% (inactive),,,,,,,,,,,,,
CCOC(=O)OC(C)OC(=O)[C@@H]1N2C(=O)[C@@H](NC(=O)[C@H](N)c3ccccc3)[C@H]2SC1(C)C (stereo partly drawn),0.3% (inactive),-28.2% (inactive),5.9% (inactive),-3.1% (inactive),-1.7% (inactive),-35.9% (inactive),-10.2% (inactive),-1.65% (inactive),,,,,,,,,,,,
CCCC(C(=O)OCCN(CC)CC)(c1ccccc1)c1ccccc1,5.7% (inactive),52.5% (active),9.6% (inactive),11.5% (inactive),86.3% (active),76.5% (active),62.5% (active),3.92% (inactive),1.41 (inactive),0.9,1.28,,,,,,,,,
CCN(CC)C(=O)c1cccc(C)c1,5% (inactive),3.4% (inactive),-44.2% (inactive),2.9% (inactive),-3.2% (inactive),-14.3% (inactive),12.4% (inactive),9.21% (inactive),1.18 (inactive),1,1.19,,,,,,,,,
O=C(O)CCCC[C@@H]1SC[C@@H]2NC(=O)N[C@@H]21,-0.9% (inactive),-1.65% (inactive),-24.1% (inactive),1.6% (inactive),-15% (inactive),33.7% (inactive),4.5% (inactive),12.7% (inactive),,,,,,,,,,,,
C[N+](C)(C)CCCCCC[N+](C)(C)C,0.75% (inactive),10.7% (inactive),-10.2% (inactive),-1.6% (inactive),13.3% (inactive),-4.3% (inactive),5.4% (inactive),12.6% (inactive),0.92 (inactive),1.09,1,,,,,,,,,
Clc1ccccc1C(c1ccccc1)(c1ccccc1)n1ccnc1,0.9% (inactive),110% (active),73.1% (active),29.1% (active),113% (active),132% (active),101% (active),-6.11% (inactive),1.09 (inactive),1.31,1.43,209 (inactive),23.5 µM (active),inactive,inactive,inactive,,,,
O=C(O)c1cc(=O)c2ccccc2o1,-2.1% (inactive),-1.35% (inactive),-2.1% (inactive),3.7% (inactive),-9.2% (inactive),6.8% (inactive),1.75% (inactive),-2.11% (inactive),0.88 (inactive),0.88,0.78,,,,,,,,,
Cc1cc(CC(=O)O)n(C)c1C(=O)c1ccc(Cl)cc1,2.6% (inactive),-27.2% (inactive),15.1% (inactive),-1.1% (inactive),1.13% (inactive),14.7% (inactive),-17.6% (inactive),-4.85% (inactive),0.89 (inactive),1.1,0.98,,,,,,,,,
C[C@]12C=CC(=O)C=C1CC[C@H]1[C@@H]3C[C@@H](O)[C@](O)(C(=O)CO)[C@@]3(C)C[C@H](O)[C@@]12F,-0.5% (inactive),8.2% (inactive),-16.1% (inactive),-3.1% (inactive),11% (inactive),13.3% (inactive),14.8% (inactive),-17.6% (inactive),,,,,,,,,,,,
O=C(OCc1ccccc1)c1ccccc1,0.7% (inactive),-5.3% (inactive),5.6% (inactive),-2.6% (inactive),10.4% (inactive),-12.6% (inactive),-9.1% (inactive),-0.0939% (inactive),0.83 (inactive),1.34,1.11,,,,,,,,,
CC(=O)[C@@]1(O)CC[C@H]2[C@@H]3C[C@H](C)C4=CC(=O)C=C[C@]4(C)[C@@]3(F)[C@@H](O)C[C@@]21C,-1.1% (inactive),-45.9% (inactive),-16% (inactive),-0.3% (inactive),-1.33% (inactive),-18.3% (inactive),-7.2% (inactive),15.2% (inactive),,,,,,,,,,,,
CC1(C)O[C@@H]2C[C@H]3[C@@H]4C[C@H](F)C5=CC(=O)CC[C@]5(C)[C@H]4[C@@H](O)C[C@]3(C)[C@]2(C(=O)CO)O1,6.1% (inactive),0.8% (inactive),-40.9% (inactive),1.2% (inactive),0.1% (inactive),-2.1% (inactive),-16.6% (inactive),8.44% (inactive),,,,,,,,,,,,
CC(NCCC(c1ccccc1)c1ccccc1)c1ccccc1 (stereo not drawn),4.5% (inactive),99.5% (active),15.4% (inactive),-2.1% (inactive),99.3% (active),102% (active),89% (active),4.5% (inactive),0.89 (inactive),0.97,0.86,,,,,,,,,
CCN(CC)CCOc1ccc(/C(=C(\Cl)c2ccccc2)c2ccccc2)cc1,3.6% (inactive),102% (active),110% (active),22.8% (active),102% (active),124% (active),103% (active),-19.7% (inactive),1.05 (inactive),1.43,1.5,199 (inactive),8.33 µM (active),,,,11.8 µM (active),,,
CC(=O)Oc1c(C)c(C)c2c(c1C)CC[C@@](C)(CCC[C@H](C)CCC[C@H](C)CCCC(C)C)O2,0.3% (inactive),-9.9% (inactive),-15.2% (inactive),1.2% (inactive),1.13% (inactive),-13.6% (inactive),-19.7% (inactive),14% (inactive),,,,,,,,,,,,
CN1CCN(C2=Nc3ccccc3Oc3ccc(Cl)cc32)CC1,0.1% (inactive),-29.5% (inactive),43.3% (active),1.6% (inactive),30.1% (inactive),107% (active),85% (active),-14% (inactive),0.99 (inactive),1.1,1.09,262 (inactive),,,,,,,,
CN1CCN(CCCN2c3ccccc3Sc3ccc(Cl)cc32)CC1,3.6% (inactive),13% (inactive),47.3% (active),17.2% (inactive),86% (active),137% (active),94.4% (active),5.8% (inactive),1.2 (inactive),0.97,1.16,253 (inactive),,,,,,0.0105 µM (active),7.43 µM (active),10.5 µM (active)
CC(CN(C)C)CN1c2ccccc2CCc2ccccc21 (stereo not drawn),2.4% (inactive),-139% (inactive),13.4% (inactive),4.5% (inactive),55.4% (active),136% (active),1.5% (inactive),13.6% (inactive),1.03 (inactive),1.32,1.36,,,,,,,,,
NC(=NCCCCCCN=C(N)/N=C(\N)Nc1ccc(Cl)cc1)/N=C(\N)Nc1ccc(Cl)cc1,36.6% (active),120% (active),111% (active),161% (active),125% (active),166% (active),101% (active),-5.13% (inactive),1.05 (inactive),0.89,0.93,,,,,,,,,
NC(N)=Nc1nc(CSCC/C(N)=N/S(N)(=O)=O)cs1,2.8% (inactive),6.7% (inactive),6.4% (inactive),1.4% (inactive),-8.7% (inactive),0.7% (inactive),-10.3% (inactive),5.97% (inactive),,,,276 (inactive),,,,,,,,
C[C@@H]1C[C@H]2[C@@H]3C[C@H](F)C4=CC(=O)C=C[C@]4(C)[C@@]3(F)[C@@H](O)C[C@]2(C)[C@@]1(O)C(=O)CO,2.8% (inactive),-29.3% (inactive),-2.9% (inactive),-2.9% (inactive),4.83% (inactive),-11.5% (inactive),-9.6% (inactive),8.65% (inactive),,,,,,,,,,,,
CO[C@@]1(NC(=O)CSCC#N)C(=O)N2C(C(=O)O)=C(CSc3nnnn3C)CS[C@@H]21,-1.4% (inactive),-2.9% (inactive),-0.3% (inactive),-2.4% (inactive),-6.4% (inactive),-7.4% (inactive),-14.4% (inactive),-6.33% (inactive),,,,,,,,,,,,
C=C1c2cccc(O)c2C(O)=C2C(=O)[C@]3(O)C(O)=C(C(N)=O)C(=O)[C@@H](N(C)C)[C@@H]3[C@@H](O)[C@H]12,-1.8% (inactive),-253% (inactive),9.7% (inactive),0.4% (inactive),-0.33% (inactive),-1.7% (inactive),58.4% (active),13.8% (inactive),0.93 (inactive),0.85,0.79,,,,,,,,,
